Screens as filed in PubChem.
TDP1 cell CPT – growth inhibition of DT40 Tdp1-/-;hTDP1 cells with camptothecin (screen for TDP1 inhibitors); chicken DT40 Tdp1-/-;hTDP1 cells + 20 nM CPT, ATP luminescence, 48 h; Potency, µM (top dose mostly 46.2 µM), for inactives: top-dose activity change, negative = growth inhibition, hits mostly inhibitors; actives 12% (n = 420,000); AID 686979; further: potency means the concentration at half of the fitted maximal effect; nearly all actives have a fitted effect of over 55% in size
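Chicken DT40 Tdp1-/- cells stably complemented with human TDP1 were seeded at 400 cells/well in medium containing 20 nM camptothecin, exposed to pin-transferred compounds, and grown at 37 °C for at least 48 hr. Viability was read as ATP luminescence.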
HT1080 IDH1KD tx – toxicity to HT-1080 IDH1 knockdown cells (counter line); actives 2% (n = 360,000); AID 686971; HT-1080 IDH1 knockdown viability, ATP luminescence, 48 h; Potency, µM (series often up to 46.1 µM), for inactives: top-dose activity, negative = toxicity, usual class: cytotoxic;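 further: potency means the concentration at half of the fitted maximal effect; 0% = DMSO wells and -100% = cell-free medium wells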
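Knockdown cells (IDH1KD HT-1080) received compounds 2 h after plating at 750 cells/well and were kept 48 h at 37 °C in 5% FBS RPMI. A CellTiter-Glo luminescence read gave % activity for curve fitting.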
DT40 TDP1 no CPT – qHTS for Inhibitors of human tyrosyl-DNA phosphodiesterase 1 (TDP1): qHTS in cells in absence of CPT. DT40 Tdp1-/- hTDP1 cells, no CPT, ATP luminescence, 48 h. Potency, µM (top dose mostly 46.2 µM), for the others: top-dose activity change, negative = growth inhibition, usual class: inhibitors. actives 15% (n = 420,000); further: potency means the concentration at half of the fitted maximal effect; nearly all actives have a fitted effect of over 55% in size
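Compound effects on proliferation are scored in DT40 Tdp1-/-;hTDP1 cells in the absence of CPT. ATP levels (CellTiter-Glo luminescence) are recorded after a ≥48 hr, 37 °C incubation.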
HT1080NT lethal – kills 2HG-producing HT-1080-NT fibrosarcoma cells; HT-1080-NT fibrosarcoma viability, CellTiter-Glo ATP luminescence, 48 h; actives 1.6% (n = 360,000); AID 686970; Potency, µM (doses to about 46.1 µM), without a hit: at the top dose activity, negative = less viability, usual class: cytotoxic;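 further: NT is the 2HG producing partner of a matched IDH1 knockdown line; potency means the concentration at half of the fitted maximal effect; 0% = DMSO-treated cells and -100% = media-only wells without cells; nearly all actives have a fitted effect of over 55% in size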
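Read-out is CellTiter-Glo luminescence after 10 minutes at room temperature, following 48 hours' compound treatment of HT-1080-NT cells (750 cells/well, RPMI, 5% FBS, 37 degrees C).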
IL1B secr inh – inflammasome signaling inhibition, IL-1 beta readout; activity change, % at 57.5 µM; AID 743279; actives 4.7% (n = 360,000); THP-1 LPS/ATP IL-1B secretion, AlphaLISA, 16 h; hits give low values; in the data active means activity change below about -50%; inconclusive means mostly about -30% to -49%
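Secreted IL-1B measured by AlphaLISA bead assay after 16 h compound exposure of THP-1 cells; compounds (final up to 57.5 uM) added 1 h before LPS (250 ng/mL) and ATP (1.25 mM) stimulation; lower signal means less secretion.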
* hit, by the source's call; i = inactive; u = inconclusive; x = no result given; [ ] = remark or other dose. Sampled rows, rich in hits. Any-hit rate of the full collection: about 19%. Unless noted, the call rests on the fitted dose curve; in most records, active means well fitted curve in the direction sought with a large enough effect; inconclusive means small, poorly fitted or top-dose-only effect, or another doubt; inactive means no such curve, though single readings can be large; an effect the other way counts as inactive or inconclusive. Unless noted, on the % scale 0 is the no-effect control and ±100 the full control effect.

SMILES	TDP1 cell CPT	HT1080 IDH1KD tx	DT40 TDP1 no CPT	HT1080NT lethal	IL1B secr inh
COc1ccc(NC(=O)CN(C)C(=O)c2cc(-c3ccccc3)nc3ccccc23)cc1	u	-1%	15µM*	-8%	u
CCCCN1CC(c2nc3ccccc3n2CCCCOc2c(C)cccc2C)CC1=O (centres undefined)	12µM*	x	7.3µM*	x	x
CC(C)(C)OC(=O)N1CCC(c2c(C(=O)O)cnn2-c2ccc(Cl)cc2)CC1	-12%	-1%	-15%	1%	25
Cc1ccc(NC(=O)c2c(C)nn(-c3ccccc3)c2-n2cccc2)c(Cl)c1	-23%	x	-11%	x	x
COC(=O)c1cn(NC(=O)c2ccc3c(c2)OCO3)c(=O)c2ccccc12	-9%	-2%	-19%	-12%	8
O=C(/C=C/c1ccccc1Cl)c1cccnc1	7.3µM*	u	16µM*	u	u
COc1cccc(N2CCN(C(=O)c3ccc(CS(=O)Cc4ccc(C)cc4)o3)CC2)c1 (centres undefined)	u	-2%	u	-4%	-1
CC(Sc1nc2ccccc2c(=O)n1C)C(=O)NC1CCCCC1C (centres undefined)	4.1µM*	-7%	2.3µM*	-3%	-4
Cc1cc(C)cc(-c2nnc(SCC(=O)N3CCN(C(=O)c4ccco4)CC3)o2)c1	u	0%	-28%	-4%	-16
COc1ccc(-c2nnn(CC(=O)N(Cc3ccccc3Cl)C(C(=O)NCC3CCCO3)c3ccco3)n2)cc1 (centres undefined)	u	9%	18µM*	0%	5
CC(C)(C)c1ccc(-c2nc(C#N)c(N3CCC(C(N)=O)CC3)o2)cc1	15%	u	u	u	-94*
CCc1ccc2c(c1)c1nnc(NN)nc1n2CC	u	-10%	18µM*	-15%	-2
COc1ccc(-c2cc(C(F)(F)F)n3nc(C(=O)Nc4c(C)n(C)n(-c5ccccc5)c4=O)c(Cl)c3n2)cc1	u	12%	u	8%	14
CCOc1ccc(-c2nc(C#N)c(N3CCN(Cc4ccccc4)CC3)o2)cc1	u	-6%	12µM*	1%	-5
COc1ccc(Cl)cc1NC(=O)CSc1nc(N2CCCCC2)nc(N2CCCCC2)n1	u	9%	16µM*	6%	14
CN(C)c1ccc(NC(=O)Nc2ccc3c(c2)nnn3C)cc1	3%	4%	-3%	25%	-1
O=S(=O)(Nc1ccc(F)cc1Cl)c1ccc(-c2cnc(C3CC3)o2)cc1	0.65µM*	u	0.73µM*	1.2µM*	40
CC(=O)Nc1ccc(SCC(=O)Nc2ccccc2N2CCOCC2)cc1	-18%	-4%	-5%	-2%	-13
Cc1cc(C)cc(N(CC(=O)NC2CCC(C)CC2)S(=O)(=O)c2c(C)[nH]c(=O)[nH]c2=O)c1 (centres undefined)	6%	-6%	-6%	-10%	26
C=CCn1c(O)c(N=Nc2nc3ccccc3c(=O)n2-c2ccccc2)c2ccccc21	-30%	-11%	12µM*	0%	24
Cc1cc(C)n(-c2nc(NC(C)C)nc(NC(C)C)n2)n1	1µM*	0%	1.5µM*	-1%	-5
C#CC(CC)(CC)NC(=S)Nc1cccc(C(C)=O)c1	2%	-14%	-25%	-4%	4
Cc1ccc(NC(=O)c2ncn(CCCN(CCCn3cnc(C(=O)Nc4ccc(C)c(C)c4)n3)Cc3ccc4[nH]ccc4c3)n2)cc1C	u	21µM*	15µM*	16µM*	8
COc1ccc(C2=NNC(=Nc3cc(S(=O)(=O)N(C)C)ccc3C)SC2)c(OC)c1	u	u	16µM*	u	-54*
O=C(NCc1ccc2[nH]c3c(c2c1)CCCC3)c1ccc(S(=O)(=O)N2CCOCC2)cc1	-23%	-14%	u	-14%	-13
SMILES	TDP1 cell CPT	HT1080 IDH1KD tx	DT40 TDP1 no CPT	HT1080NT lethal	IL1B secr inh
Cc1cc(C)c(OCC(=O)Nc2nc(-c3ccccn3)cs2)c(C)c1	3.7µM*	u	4.1µM*	-19%	31
COc1ccc2c(c1)OC[C@H]1[C@H]2N2C(=O)c3cc(Br)ccc3NC(=O)[C@@]2(C)[C@H]1c1ccccc1	-6%	-2%	u	5%	-13
CCc1ccccc1Nc1nc2ccccc2n1CC	-11%	14%	u	11%	5
CC(=O)c1cccc(NS(=O)(=O)c2cc(-c3cnc(C4CC4)o3)ccc2C)c1	5.8µM*	23µM*	5.2µM*	21µM*	40
CCN1CCN(Cc2c(O)ccc3c(C)c(-c4ccccc4)c(=O)oc23)CC1	u	x	16µM*	x	x
Cc1cc(NCCCn2ccnc2)n2nc(C)c(-c3ccc(Cl)cc3)c2n1	16µM*	11µM*	15µM*	-26%[9.24 µM]	-60*
Cc1noc(C)c1COC(=O)/C=C/c1ccc(Cl)cc1	u	0%	16µM*	8%	7
COCCCN1C(=O)C(CC(=O)NCCCCc2ccccc2)CC(C(=O)N(C(C)C)C(C)C)=C1C (centres undefined)	u	16%	u	27%	-11
CC(C)Cn1c(SCC(=O)N2CCOCC2)nc2ccccc2c1=O	-4%	-1%	14%	2%	u
O=C(C1CCN(S(=O)(=O)c2ccccc2)CC1)N1CCN(Cc2ccccc2)CC1	u	10%	u	1%	0
COC(=O)NNC(=S)NCc1ccccc1	-4%	1%	5%	1%	12
COc1ccc(-c2nc(C(=O)Nc3cccc(C(C)=O)c3)nn2-c2ccccc2Cl)cc1	18µM*	x	16µM*	x	x
Cc1ccc2c(c1)CN(CCNC(=O)C(C)Oc1ccccc1)CC(C)O2 (centres undefined)	7%[9.04 µM]	x	-16%	x	x
COc1cc(OC)cc(C(=O)Nc2cc(NC(=O)c3ccco3)ccc2OC)c1	23µM*	u	18µM*	-12%	-23
Cc1nnc(SC(C)C(=O)NC2CCCc3ccccc32)n1-c1ccccc1 (centres undefined)	0%	8%	-12%	10%	-5
CCc1cc2c(=O)c(-c3nc4ccccc4[nH]3)coc2c(CN2CCCCC2C)c1O (centres undefined)	u	u	10µM*	-27%	-28
COc1ccc(CNC(=O)C2(C)Cc3c(-c4ccc(N(C)C)cc4)ccnc3O2)cc1OC (centres undefined)	u	-7%	u	-1%	24
CCOc1cc(C)c(Cl)cc1S(=O)(=O)n1cnc2ccccc21	-28%	-8%	u	-2%	3
COc1cccc(C2(c3cccc(OC)c3)CC2C(=O)Nc2ccccc2Cl)c1 (centres undefined)	u	21µM*	23µM*	u	11
COc1ccc(-c2noc(C3CCCN(C(=O)c4cccc(F)c4)C3)n2)cc1 (centres undefined)	-29%	-13%	18µM*	-3%	-69*
Cc1ccc2c(c1)CCCN2C(=O)c1ccco1	-22%	-15%	-4%	21%	13
